Experimental findings from PubChem BioAssay (NCI) are described below.

In this experiment the test system is HL-60(TB) leukemia. Put plainly: NCI-60 one-dose screen, 48 h (100 = growth as untreated, 0 = no growth, -100 = all killed). The note with it: 10 µM unless noted.

Values joined by “and” are separate entries in the source; they are usually repeats but may differ in a detail not shown here. Identical values can stand only once. Compounds without any hit were thinned out: in the full panel of roughly 83,000, 20% have a hit.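 Each cell line was grown in a 96-well plate and treated with one concentration of compound for 48 hours. Values below 10 were considered active.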 Active and inactive are the calls of the source.

`CNC(=O)Cc1nc(-c2cccc(NS(=O)(=O)c3c(F)cccc3F)c2F)c(-c2ccnc(Nc3ccccc3)n2)s1`: the growth is 57.8% (inactive).
For `N=c1c2ccccc2nc2n1CCCCC2` the value was 130% (inactive); for `NS(=O)(=O)OCC1OC(n2cnc3cncnc32)C(O)C1O` (centres undefined), 37.8% [0.1 µM] (inactive) and 27.5% [0.1 µM] (inactive).
For the molecule `CCN(CC)c1ccc2nc3ccc(=[N+](CC)CC)cc-3oc2c1`, the growth is -12.7% (active).
The result for `CCCCCCN(CCCCCC)C(=N)c1ccnc2ccccc12` reads 43.2% (inactive); that for `C=C(C)[C@@H]1CC[C@]2(C(=O)NCCNCCNC(=O)OC(C)(C)C)CC[C@]3(C)[C@H](CC[C@@H]4[C@@]5(C)CCC(=O)C(C)(C)[C@@H]5CC[C@]43C)[C@@H]12`, -14.3% [100 µM] (active); that for `N#C/C(=C\c1ccc(-c2ccc(Br)cc2)o1)c1nc(-c2ccco2)cs1`, 89.3% (inactive).
For `NS(=O)(=O)c1cc2c(cc1Cl)NC(C(Cl)Cl)NS2(=O)=O` (centres undefined) the value was 91.5% (inactive) and 105% (inactive); for `CCCCn1c(C)nc2ccc(Nc3nc(N4CCN(C)CC4)nc4nc[nH]c34)cc21`, 99.8% (inactive); for `O=Nc1c(O)c(Cl)cc2ccccc12`, 42.7% (inactive).
With `CCCCCN(CCCCC)CC(O)c1cc2c(c3ccccc13)CCCC2` (centres undefined), the growth was 18.6% (inactive) and 58.1% (inactive).
The result for `c1ccc2c(c1)oc1c3c(ccc12)NCCC3` reads 91.8% (inactive); that for `O=C1C(Cl)=C(Oc2ccccc2)C(=O)c2ccccc21`, 76% (inactive).
As for `CCOC(CN1CCN(CC(C)C(=O)c2ccccc2)CC1)c1ccccc1` (centres undefined), the growth was 110% (inactive).
For `C[C@@H](Oc1cc(C(=O)Nc2ccc(C(=O)N3CCN(C)CC3)cc2)nnc1N)c1c(Cl)ccc(F)c1Cl` the value was 88.3% (inactive).
The result for `O=C1OC(c2nc3ccccc3s2)=C/C1=C\c1ccc(O)cc1` reads 98.2% (inactive).
Take `O=C(O)c1cccc(Br)c1`: the growth was 104% (inactive) and 98.8% (inactive).
The result for `COc1cc(NCCCCCN)c2ncccc2c1` reads 83.2% (inactive); that for `OB1OCc2cc(/C=C/c3cccc(C(F)(F)F)c3)ccc21`, -6.49% (active).
Regarding `c1cc2ccc1CNCCN1CCNCc3ccc(cc3)Oc3ccc(cc3)CNCCN(CCNCc3ccc(cc3)O2)CCNCc2ccc(cc2)Oc2ccc(cc2)CNCC1`, the growth is -57.4% (active).
The result for `Cc1cc(C)n(Cc2cc(C(C)(C)C)cc(C(C)(C)C)c2)c(=O)c1C#N` reads 100% (inactive); that for `O=c1c2ccccc2c2nccn2c2cc(Cl)ccc12`, 30.3% (inactive).
With `CNc1ccc2nc3ccc(=[N+](C)C)cc-3sc2c1`, the growth was -22.9% (active) and 5.72% (active).
For `CCOC(=O)c1c(C)c2c(n1C)CSc1cc(C(=O)c3ccccc3)c(=O)[nH]c1-2` the value was 74.7% [100 µM] (inactive); for `C[C@H]1[C@H](C)CC[C@]2(CO)CC[C@]3(C)C(=CC[C@@H]4[C@@]5(C)CCCNC(C)(C)[C@@H]5CC[C@]43C)[C@H]12`, -55% (active).
As for `CCOC(=O)c1sc(NS(=O)(=O)c2ccccc2)nc1C`, the growth is 153% (inactive).
As to `COC(=O)CNC(=O)[C@H](Cc1ccccc1)NCc1ccncc1`, the growth was 88.6% (inactive).
For `Cc1cc(-c2ccccc2)c(C)n1Cc1ccc(Cl)cc1` the value was -27.2% (active); for `COc1ccc(-c2n[nH]nc2-c2csc3ccccc23)cc1OC`, 10.1% (inactive); for `CC(C)(C)n1cc(-c2ccnc(NCCNS(=O)(=O)c3ccc(C(F)(F)F)cc3)c2)c(-c2cccc(O)c2)n1`, 29.3% (inactive).
For `Cc1c(C2=NNC(c3ccc4c(c3)OCO4)C2)[n+]([O-])c2ccccc2[n+]1[O-]` (centres undefined), the growth was 90.5% (inactive).
`COc1ccccc1OC(=O)Oc1ccccc1OC`: the growth was 101% (inactive) and 98.4% (inactive).
Turning to `CC(=O)N1N=C(c2ccc(C(F)(F)F)cc2)CC1c1ccc2c(c1)OCO2` (centres undefined), the growth is 95.6% (inactive).
Turning to `CCN(CC)CC(=O)Nc1c(C)cc(C(=O)NN)cc1C`, the growth is 65.2% (inactive).
The result for `COc1ccc(NC(=O)C(=O)c2c[nH]c3ccc(F)cc23)cc1` reads 79% (inactive).
With `Cc1nc2n(c(=O)c1CCN1CCC(c3noc4cc(F)ccc34)CC1)CCC[C@@H]2O`, the growth was 89.7% (inactive).
For `COc1ccc(C(O)c2ccccc2)cc1` (centres undefined) the value was 102% (inactive); for `CC(=O)Nc1cc(S(=O)(=O)O)cc2cc(S(=O)(=O)O)c(N=Nc3ccccc3)c(O)c12`, 109% (inactive) and 94.3% (inactive).
Consider `O=C(Nc1cccnc1Nc1ccc(F)cc1)c1cn(Cc2cccc(Oc3ccccc3)c2)nn1`, for which the growth is 26.3% (inactive).
